{"source": "PubChem BioAssay (NCATS)", "note": "Inconclusive results are not listed. Calls of active or inactive are those of the source. Calls come from the whole dose curve; as a rule, active = well fitted curve in either direction with a large enough effect (not every such curve was filed as active); inconclusive = small, poorly fitted or top-dose-only effect, or another doubt; inactive = flat fitted curve, though single readings scatter.", "data": [{"test": "Stat Signaling Pathway (AID 446)", "conditions": "ME-180 SIE beta-lactamase reporter, IL-6 stimulated, 5 h; series mostly up to 17.2 µM", "procedure": "NCGC Assay Overview: The IL-6/STAT signaling pathway was assayed in ME-180 cervical carcinoma cells by a beta-lactamase reporter gene controlled by a STAT Inducible Element (SIE). This reporter is induced by IL-6 at 40 pM AC50 and inhibited by the pan JAK inhibitor, 2-(1,1-Dimethylethyl)-9-fluoro-3,6-dihydro-7H-benz[h]-imidaz[4,5-f]isoquinolin-7-one, at approximately 10 nM AC50. Plated cells were incubated overnight and on the following day, stimulated with 40 pM IL-6 for 5 hrs. The assay was screened at the AC50 of IL-6 activation to identify both inhibitors and activators of IL-6/STAT signaling.\nNCGC Assay Protocol Summary: Cells were trypsinized, washed in assay medium (AM, OPTI MEM with 0.5% fetal bovine serum, 0.1 mM nonessential amino acids, 1 mM sodium pyruvate, 10mM HEPES pH 7.3, 100U/ml penicillin, and 100 ug/ml streptomycin) and suspended at 6 x 10e5/ml in AM. Approximately […] cells in 5 uL/well was dispensed into 1536 well plates and the cells were incubated overnight at 37 C. 23 nL of compound were delivered by a pin tool and 1 uL of IL-6 (40 pM final concentration in AM) was added. After centrifugation at 1000 rpm for less than a minute, plates were incubated at 37C for 5 hrs. One uL of detector mix (LiveBLAzerTM, Invitrogen) was added, the plates incubated at room temperature for 2.5 hrs, and fluorescence intensity at 460 and 530 nm emission was measured at 405 nm excitation by an Envision (Perkin Elmer) or Safire II (Tecan). Data were normalized by GeneData to the controls for AC90 stimulation (300 pM IL-6) and to AC90 inhibition (125 nM Jak inhibitor, 40 pM IL-6 in AM).", "values": [{"smiles": "Cc1cc(-c2ccccc2)nnc1NCCN1CCOCC1", "outcome": "inactive"}, {"smiles": "CC(=O)OCC(=O)[C@H]1CC[C@H]2[C@@H]3CCC4=CC(=O)CC[C@]4(C)[C@H]3CC[C@]12C", "outcome": "inactive"}, {"smiles": "CCCc1ncc(C[n+]2ccccc2C)c(N)n1", "outcome": "inactive"}, {"smiles": "CC(=O)O[C@]1(C(C)=O)CC[C@H]2[C@@H]3C=C(Cl)C4=CC(=O)CC[C@]4(C)[C@H]3CC[C@@]21C", "outcome": "inactive"}, {"smiles": "CC(O)Cn1cnc2c1c(=O)n(C)c(=O)n2C", "note": "(stereo not given)", "outcome": "inactive"}, {"smiles": "CN1CCC(OC(c2ccccc2)c2ccccc2)CC1", "outcome": "inactive"}, {"smiles": "CCCN(CCC)S(=O)(=O)c1ccc(C(=O)O)cc1", "outcome": "inactive"}, {"smiles": "C[N+]1(C)CCC(=C(c2ccccc2)c2ccccc2)CC1", "outcome": "inactive"}, {"smiles": "c1ccc(CC2=NCCN2)cc1", "outcome": "inactive"}, {"smiles": "CC[C@H](c1ccc(O)cc1)[C@@H](CC)c1ccc(O)cc1", "outcome": "inactive"}, {"smiles": "NS(=O)(=O)Cc1noc2ccccc12", "outcome": "inactive"}, {"smiles": "COc1ccc(C(=O)c2ccccc2O)c(O)c1", "outcome": "inactive"}, {"smiles": "CCOC(=O)Nc1ccc2c(c1)N(C(=O)CCN1CCOCC1)c1ccccc1S2", "outcome": "inactive"}, {"smiles": "CN(C)CCC[C@@]1(c2ccc(F)cc2)OCc2cc(C#N)ccc21", "outcome": "inactive"}, {"smiles": "Nc1ccc(S(=O)(=O)Nc2cnc3ccccc3n2)cc1", "outcome": "inactive"}, {"smiles": "CCCCc1cc2ccccc2c(OCCN(C)C)n1", "outcome": "inactive"}, {"smiles": "CCN(CC)CCNC(=O)c1cc(Br)c(N)cc1OC", "outcome": "inactive"}, {"smiles": "CCCCCCCCNC(C)C(O)c1ccc(SC(C)C)cc1", "note": "(stereo not given)", "outcome": "inactive"}, {"smiles": "CN1CCC[C@@H]1CCO[C@](C)(c1ccccc1)c1ccc(Cl)cc1", "outcome": "inactive"}, {"smiles": "CC(C)(C)NCC(O)COc1cccc2c1C[C@H](O)[C@H](O)C2", "note": "(stereo not given in full)", "outcome": "inactive"}, {"smiles": "COc1cc(C)nc(-n2nc(C)cc2OC)n1", "outcome": "inactive"}, {"smiles": "O=C(O)CCc1nc2ccccc2[nH]1", "outcome": "inactive"}, {"smiles": "CCCCN1C[C@H](O)[C@@H](O)[C@H](O)[C@H]1CO", "outcome": "inactive"}, {"smiles": "CCCCNc1ccc(C(=O)OCCOCCOCCOCCOCCOCCOCCOCCOCCOC)cc1", "outcome": "inactive"}, {"smiles": "COc1cc(NS(=O)(=O)c2ccc(N)cc2)ncn1", "outcome": "inactive"}, {"smiles": "Nc1ccc(C(=O)NCC(=O)O)cc1", "outcome": "inactive"}, {"smiles": "O=C1C(O)=C(O)C(=O)C(O)=C1O", "outcome": "inactive"}, {"smiles": "O=C1C(CCS(=O)c2ccccc2)C(=O)N(c2ccccc2)N1c1ccccc1", "note": "(stereo not given)", "outcome": "inactive"}, {"smiles": "Cc1c(-c2ccccc2)oc2c(C(=O)OCCN3CCCCC3)cccc2c1=O", "outcome": "inactive"}, {"smiles": "COc1cc(N)c(Cl)cc1C(=O)NC1CCN(Cc2ccccc2)CC1", "outcome": "inactive"}, {"smiles": "COc1cc(C(=O)NCc2ccc(OCCN(C)C)cc2)cc(OC)c1OC", "outcome": "inactive"}, {"smiles": "O=C(O)CCNC(=O)c1ccccc1", "outcome": "inactive"}, {"smiles": "NC(N)=NCc1cccc(I)c1", "outcome": "inactive"}, {"smiles": "CN(C)CCOC(=O)C(c1ccccc1)C1(O)CCCC1", "note": "(stereo not given)", "outcome": "inactive"}, {"smiles": "CNCCc1ccccn1", "outcome": "inactive"}, {"smiles": "CCc1cc(Cl)c(OC)c(C(=O)NC[C@@H]2CCCN2CC)c1O", "outcome": "inactive"}, {"smiles": "CC(=O)O[C@]1(C(C)=O)CC[C@H]2[C@@H]3C=C(C)C4=CC(=O)CC[C@]4(C)[C@H]3CC[C@@]21C", "outcome": "inactive"}, {"smiles": "CC(=O)OC[C@H]1O[C@@H](n2ncc(=O)[nH]c2=O)[C@H](OC(C)=O)[C@@H]1OC(C)=O", "outcome": "inactive"}, {"smiles": "CC(C)(C)NC[C@H](O)COc1cccc2c1CCCC2=O", "outcome": "inactive"}, {"smiles": "CC[N+](C)(CC)CCOC(=O)C(O)(c1ccccc1)C1CCCCC1", "note": "(stereo not given)", "outcome": "inactive"}]}]}
